Shown is part of a subset that was picked to be rich in hits.
GIRK2 activator: Activators of human GIRK2-containing channels | HEK293 GIRK2/NPY4 cells, thallium flux fluorescence | activation (% efficacy), % for hits at 37.5 µM | 34,000 tested, under 10 active | P48051;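 active = primary screen hit, no activity in plain HEK293 cells, and in GIRK2-only cells above 5% efficacy rising with concentration; inactive = the rest, including fluorescent compounds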;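 also: efficacy is normalized control-subtracted fluorescence 15 s after thallium addition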
GluA2 TARP mod: GluA2-stargazin AMPA receptor complex modulation | HEK293 GluA2+stargazin, membrane potential dye (FDSS), glutamate EC50; hits were called plate by plate, in both directions | calls only at 30 µM | AID 1259245 | 3.5% of 40,000 active;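 active = any of four per-well response measures lying three or more SD from its plate-wide compound average, in either direction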
Numbers without * were called inactive; i = inactive; · = no result shown; + = active, no number.

SMILES	GIRK2 activator	GluA2 TARP mod
Cn1ccc(C(=O)N=c2sc3cc4c(cc3n2C)OCCO4)n1	i	i
CS(=O)(=O)c1ccc(CC(=O)Nc2nc3c(s2)CCCC3)cc1	·	i
COc1ccc2cc(-c3csc(NC(=O)c4cc(C)on4)n3)oc2c1	i	i
CCc1ccc(N2CC(c3nc4ccccc4n3CC(=O)NC(C)C)CC2=O)cc1 (stereo not given)	i	i
Cc1cc(=O)n(CC(=O)Nc2nc3ccccc3[nH]2)cn1	i	i
CCOC(=O)C1CCN(C(=O)C2(c3cccs3)CCOCC2)CC1	i	i
CSc1ccc2nc(N3CCN(C(=O)c4ccn(C)n4)CC3)sc2c1	i	i
CCOc1cccc2sc(NC(=O)CCCS(=O)(=O)c3ccc(C)cc3)nc12	i	i
O=C(NCC(O)(c1cccs1)C1CC1)c1ccco1 (stereo not given)	i	i
O=C(Nc1ccc(N2CCCS2(=O)=O)cc1)Nc1ccc(Cl)c(Cl)c1	i	+
COc1ccc(N(CC(=O)NCCc2ccccc2)S(=O)(=O)c2cccnc2)cc1	i	i
CCOC(=O)CCn1c(=O)c2c(nc3n(C4CCCCC4)c(C)c(C)n23)n(C)c1=O	·	i
O=C(O)c1ccc(/C=C/C(=O)c2ccco2)cc1	·	+
COc1ccc(NC(=O)CSc2nc3ccccc3nc2N2CCOCC2)cc1	i	i
CC(=O)NCCc1nc2ccccc2n1Cc1c(C)c(C)cc(C)c1C	i	+
Cn1ccc(C(=O)N2CCNC(=O)C2(C)C)n1	i	i
CCSc1ccccc1C(=O)NCCn1cnc(-c2ccccc2)cc1=O	i	+
O=C(Cc1ccc(NC(=O)c2ccccc2F)cc1)NC1CC1	i	i
CC(C)CCN1C(=O)C(C)(C)COc2ccc(NC(=O)COc3ccc(F)cc3)cc21	·	+
COc1cccc(COC(=O)c2nnn(-c3ccc(C)cc3)c2C)c1	·	+
FC(F)(F)c1ccc(OC2CCNCC2)nc1	i	i
O=C(C1CCCC1)N1CCN(c2ccc(-c3ccc(Cl)cc3)nn2)CC1	i	+
COCC(=O)N1CCCc2ccc(NC(=O)Cc3ccccc3Cl)cc21	i	i
COc1ccc(SCC2CCN(C(=O)c3cc4cccc(OC)c4oc3=O)CC2)cc1	i	·
Cc1cc(Nc2cccc(C(C)O)c2)nc(-n2cc([N+](=O)[O-])cn2)n1 (stereo not given)	i	i
O=C(NC1CCCCC1)N(CCCO)CC(O)Cn1c2ccccc2c2ccccc21 (stereo not given)	i	i
COCCn1c(=O)c2c(nc(-n3nc(C)cc3C)n2C)n(C)c1=O	·	+
COc1ccc(-c2nnc3ccc(OCCNC(=O)c4ccccc4Cl)nn23)cc1	i	i
O=C(/C=C/c1ccccc1)NCC1CCN(Cc2ccsc2)CC1	i	+
